Molecules are shown by their SMILES. Calls of active or inactive are those of the source. The calls were made as follows: active = hit-call score of the fitted dose curve at least 0.9, where 1 is the maximum; inactive = score below 0.9.

What all share (details): mRNA level, 48 h; actives raise or lower the signal
Read-out in assay [1]: Apolipoprotein A-V (APOA5) gene, APOA5 (gene 116519)
In words: LTEA_HepaRG_APOA5: Life Technologies and Expression Analysis (LTEA) Assay for Apolipoprotein A-V (APOA5) gene using HepaRG (AID 2283474). An outline of the steps: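 Differentiated HepaRG cells in serum-free induction medium, exposed 48 h in duplicate to eight half-log concentrations topping at 100 uM (0.5% DMSO). APOA5 mRNA by Fluidigm TaqMan qRT-PCR, normalized to ACTB, GAPDH and POLR2A; bidirectional fit versus DMSO.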

Read-out in assay [2]: Apoptosis regulator Bcl-2 (Homo sapiens) (UniProt P10415)
As to the kind of experiment: LTEA_HepaRG_BCL2: Life Technologies and Expression Analysis (LTEA) Assay for Bcl-2 gene using HepaRG (AID 2283475). The essentials: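 Each chemical was tested in duplicate on HepaRG cultures held in serum-free induction medium for 48 h, highest concentration 100 uM with half-log dilutions. Transcript levels came from multiplexed qRT-PCR, normalised to housekeeping genes; activity was scored in either direction relative to DMSO.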

Read-out in assay [3]: Bcl-2 (BID) gene, BID (gene 637)
As to the kind of experiment: LTEA_HepaRG_BID: Life Technologies and Expression Analysis (LTEA) Assay for Bcl-2 (BID) gene using HepaRG (AID 2283476). An outline of the steps:
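Assay used HepaRG hepatic cells treated 48 h in serum-free medium with half-log dilutions from 100 uM. Endpoint: BID mRNA, qRT-PCR, normalized to ACTB/GAPDH/POLR2A.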

Read-out in another assay: Caspase-3 (Homo sapiens) (UniProt P42574)
In words: LTEA_HepaRG_CASP3: Life Technologies and Expression Analysis (LTEA) Assay for cysteine-aspartic acid protease (CASP3) using HepaRG (AID 2283477). An outline of the steps:
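Differentiated HepaRG cells, plated 48 h, were treated in duplicate in serum-free induction medium for 48 h with eight half-log concentrations up to 100 uM in 0.5% DMSO. CASP3 mRNA measured by qRT-PCR, normalized to ACTB, GAPDH, POLR2A.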

Read-out in assay [4]: Cytochrome P450 (CYP24A1), CYP24A1 (gene 1591)
In words: LTEA_HepaRG_CYP24A1: Life Technologies and Expression Analysis (LTEA) Assay for Cytochrome P450 (CYP24A1) using HepaRG (AID 2283478). An outline of the steps: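 HepaRG cells plated 48 h, then exposed in duplicate in serum-free induction medium for 48 h to 8-point half-log series from 100 uM in 0.5% DMSO. CYP24A1 mRNA by Fluidigm qRT-PCR, normalized to ACTB, GAPDH, POLR2A; bidirectional fit versus DMSO.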

Read-out in assay [5]: Cytochrome P450 (CYP1A2), CYP1A2 (gene 1544)
As to the kind of experiment: LTEA_HepaRG_CYP1A2: Life Technologies and Expression Analysis (LTEA) Assay for Cytochrome P450 (CYP1A2) using HepaRG (AID 2283479). The essentials: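 Differentiated human HepaRG cells in serum-free induction medium exposed 48 hours in duplicate to 8 half-log concentrations from 100 uM, 0.5% DMSO. CYP1A2 mRNA quantified by qRT-PCR, normalized to ACTB, GAPDH and POLR2A; bidirectional fitting versus DMSO.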

Read-out in assay [6]: cysteine-aspartic acid protease (CASP8), CASP8 (gene 841)
In words: LTEA_HepaRG_CASP8: Life Technologies and Expression Analysis (LTEA) Assay for cysteine-aspartic acid protease (CASP8) using HepaRG (AID 2283480). An outline of the steps: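 qRT-PCR readout of CASP8 mRNA, normalized to three housekeeping genes, after 48 h chemical exposure of HepaRG cells; 8-point half-log series, top 100 uM, 0.5% DMSO vehicle. Bidirectional curve fitting against DMSO baseline.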

Read-out in assay [7]: Cytochrome P450 (CYP2B6), CYP2B6 (gene 1555)
In words: LTEA_HepaRG_CYP2B6: Life Technologies and Expression Analysis (LTEA) Assay for Cytochrome P450 (CYP2B6) using HepaRG (AID 2283481). The essentials:
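Differentiated human HepaRG cells in serum-free induction medium, dosed in duplicate for 48 h over 8 half-log concentrations topping at 100 uM (0.5% DMSO). CYP2B6 mRNA measured by TaqMan qRT-PCR, normalized to ACTB, GAPDH, POLR2A; bidirectional fit versus DMSO.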

Read-out in assay [8]: Cytochrome P450 2C19 (Homo sapiens) (UniProt P33261)
As to the kind of experiment: LTEA_HepaRG_CYP2C19: Life Technologies and Expression Analysis (LTEA) Assay for CYP2C19 using HepaRG (AID 2283482). The essentials:
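Differentiated HepaRG cells in serum-free induction medium exposed 48 h in duplicate, 8 concentrations from 100 uM by half-log steps in 0.5% DMSO. CYP2C19 mRNA measured by TaqMan qRT-PCR, normalized to ACTB, GAPDH, POLR2A. Bidirectional fit versus DMSO.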

Read-out in another assay: CYP2C8 (gene 1558)
In words: LTEA_HepaRG_CYP2C8: Life Technologies and Expression Analysis (LTEA) Assay for CYP2C8 using HepaRG (AID 2283483). An outline of the steps: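 HepaRG (human liver line), 48 h chemical exposure, 8-pt half-log series from 100 uM, 0.5% DMSO vehicle. Readout: CYP2C8 transcript by qRT-PCR, housekeeping-normalized. Bidirectional fit vs DMSO baseline.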

Read-out in the next assay: CYP2C9 (gene 1559)
As to the kind of experiment: LTEA_HepaRG_CYP2C9: Life Technologies and Expression Analysis (LTEA) Assay for CYP2C9 using HepaRG (AID 2283484). The essentials:
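HepaRG, 48 h dosing, 8-pt half-log series, top 100 uM, 0.5% DMSO vehicle. Read-out: CYP2C9 transcript by TaqMan qRT-PCR, housekeeping-normalized (ACTB/GAPDH/POLR2A). Gain or loss fitted vs DMSO baseline.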

Read-out in a further assay: CYP2E1 (gene 1571)
As to the kind of experiment: LTEA_HepaRG_CYP2E1: Life Technologies and Expression Analysis (LTEA) Assay for CYP2E1 using HepaRG (AID 2283485). The essentials:
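Assay uses 48 h exposure of HepaRG hepatic cells, eight concentrations to 100 uM. Expression of CYP2E1 is quantified by TaqMan qRT-PCR with ACTB, GAPDH and POLR2A normalization; curves fitted in both directions relative to vehicle.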

Read-out in a further assay: CYP4A11 (gene 1579)
In words: LTEA_HepaRG_CYP4A11: Life Technologies and Expression Analysis (LTEA) Assay for CYP4A11 using HepaRG (AID 2283486). The essentials: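 Differentiated HepaRG cells, 48 h after plating, exposed in duplicate for 48 h to 8 half-log concentrations up to 100 uM in 0.5% DMSO in serum-free induction medium. CYP4A11 mRNA measured by TaqMan qRT-PCR, normalized to ACTB, GAPDH and POLR2A.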

Read-out in assay [9]: Cytochrome P450 3A4 (Homo sapiens) (UniProt P08684)
In words: LTEA_HepaRG_CYP3A4: Life Technologies and Expression Analysis (LTEA) Assay for CYP3A4 using HepaRG (AID 2283487). An outline of the steps: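 Differentiated HepaRG cells, plated 48 h, then dosed 48 h in serum-free induction medium with 0.5% DMSO, 8 half-log concentrations up to 100 uM, duplicate. CYP3A4 mRNA by qRT-PCR, normalized to ACTB/GAPDH/POLR2A; bidirectional fit versus DMSO.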

Read-out in assay [10]: DNA damage-inducible transcript 3 (DDIT3), DDIT3 (gene 1649)
In words: LTEA_HepaRG_DDIT3: Life Technologies and Expression Analysis (LTEA) Assay for DNA damage-inducible transcript 3 (DDIT3) using HepaRG (AID 2283488). An outline of the steps:
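Eight-point concentration-response (100 uM highest, half-log dilutions) in HepaRG, 48 h, duplicate wells. Endpoint: qRT-PCR mRNA, normalized (ACTB, GAPDH, POLR2A), bidirectional fitting with DMSO as baseline.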

Read-out in assay [11]: Early growth response protein 1 (EGR1) transcription factor, EGR1 (gene 1958)
In words: LTEA_HepaRG_EGR1: Life Technologies and Expression Analysis (LTEA) Assay for Early growth response protein 1 (EGR1) transcription factor using HepaRG (AID 2283490). The essentials:
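HepaRG, 48 h exposure, 8-pt half-log series from 100 uM, 0.5% DMSO vehicle; EGR1 transcript by TaqMan qRT-PCR (Fluidigm array), housekeeping-normalized; bidirectional fit relative to DMSO baseline.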

Read-out in assay [12]: Ezrin (EZR), EZR (gene 7430)
In words: LTEA_HepaRG_EZR: Life Technologies and Expression Analysis (LTEA) Assay for Ezrin (EZR) using HepaRG (AID 2283491). The essentials: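 EZR transcript levels came from Fluidigm qRT-PCR and were normalized to three housekeeping genes after 48 h chemical exposure of HepaRG cells. Dosing used an 8-point half-log series with a 100 uM top concentration in 0.5% DMSO, tested in duplicate; both directions were fitted versus vehicle.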

Read-out in assay [13]: Cytochrome P450 3A7 (Homo sapiens) (UniProt P24462)
As to the kind of experiment: LTEA_HepaRG_CYP3A7: Life Technologies and Expression Analysis (LTEA) Assay for CYP3A7 using HepaRG (AID 2283492). The essentials: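 Differentiated HepaRG cells in serum-free induction medium exposed 48 h in duplicate to 8-point half-log series from 100 uM top in 0.5% DMSO. CYP3A7 mRNA by qRT-PCR, normalized to ACTB/GAPDH/POLR2A, bidirectional fit versus DMSO.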

Read-out in assay [14]: Pro-epidermal growth factor (Homo sapiens) (UniProt P01133)
As to the kind of experiment: LTEA_HepaRG_EGF: Life Technologies and Expression Analysis (LTEA) Assay for Epidermal growth factor (EGF) using HepaRG (AID 2283489). The essentials: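 HepaRG cells (~100,000/well, 48 h pre-culture) exposed in duplicate for 48 h in serum-free induction medium to 8 half-log concentrations up to 100 uM in 0.5% DMSO. EGF mRNA by qRT-PCR, normalized to ACTB/GAPDH/POLR2A; bidirectional fit versus DMSO.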

Sequence of Cytochrome P450 3A7 (Homo sapiens) (P24462 whole entry, looked up): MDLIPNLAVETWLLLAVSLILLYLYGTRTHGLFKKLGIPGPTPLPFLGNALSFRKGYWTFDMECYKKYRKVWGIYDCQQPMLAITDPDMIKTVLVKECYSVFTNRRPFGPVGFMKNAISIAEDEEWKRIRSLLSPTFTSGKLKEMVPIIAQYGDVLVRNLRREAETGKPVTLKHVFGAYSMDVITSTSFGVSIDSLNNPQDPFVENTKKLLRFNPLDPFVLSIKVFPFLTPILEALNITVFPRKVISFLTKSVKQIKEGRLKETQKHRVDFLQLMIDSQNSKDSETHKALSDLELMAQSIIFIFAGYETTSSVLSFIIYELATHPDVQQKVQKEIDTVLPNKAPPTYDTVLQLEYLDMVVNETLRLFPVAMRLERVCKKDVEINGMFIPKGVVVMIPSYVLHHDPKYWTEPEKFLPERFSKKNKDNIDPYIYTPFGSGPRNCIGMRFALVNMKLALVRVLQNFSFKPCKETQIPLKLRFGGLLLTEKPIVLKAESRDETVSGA
Sequence of Cytochrome P450 2C19 (Homo sapiens) (P33261 whole entry, looked up): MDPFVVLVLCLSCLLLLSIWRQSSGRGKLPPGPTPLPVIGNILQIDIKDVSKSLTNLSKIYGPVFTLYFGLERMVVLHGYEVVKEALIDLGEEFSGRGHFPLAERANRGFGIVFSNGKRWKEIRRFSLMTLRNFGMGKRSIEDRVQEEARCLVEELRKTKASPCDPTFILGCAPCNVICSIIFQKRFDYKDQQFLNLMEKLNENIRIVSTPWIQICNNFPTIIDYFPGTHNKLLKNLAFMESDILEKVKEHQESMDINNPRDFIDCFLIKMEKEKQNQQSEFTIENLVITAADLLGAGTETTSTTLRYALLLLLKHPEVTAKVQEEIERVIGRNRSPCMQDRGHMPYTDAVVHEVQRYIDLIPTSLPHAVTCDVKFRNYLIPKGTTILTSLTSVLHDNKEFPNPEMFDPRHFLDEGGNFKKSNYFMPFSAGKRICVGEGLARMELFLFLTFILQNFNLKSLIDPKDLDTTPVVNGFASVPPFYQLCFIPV
Sequence of Apoptosis regulator Bcl-2 (Homo sapiens) (P10415 whole entry, looked up): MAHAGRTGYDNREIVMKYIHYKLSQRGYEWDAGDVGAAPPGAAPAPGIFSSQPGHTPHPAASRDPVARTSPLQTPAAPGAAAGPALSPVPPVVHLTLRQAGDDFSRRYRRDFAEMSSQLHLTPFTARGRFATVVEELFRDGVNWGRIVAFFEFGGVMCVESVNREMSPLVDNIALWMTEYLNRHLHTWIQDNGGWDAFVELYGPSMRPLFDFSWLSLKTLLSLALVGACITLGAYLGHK
Sequence of Caspase-3 (Homo sapiens) (P42574 whole entry, looked up): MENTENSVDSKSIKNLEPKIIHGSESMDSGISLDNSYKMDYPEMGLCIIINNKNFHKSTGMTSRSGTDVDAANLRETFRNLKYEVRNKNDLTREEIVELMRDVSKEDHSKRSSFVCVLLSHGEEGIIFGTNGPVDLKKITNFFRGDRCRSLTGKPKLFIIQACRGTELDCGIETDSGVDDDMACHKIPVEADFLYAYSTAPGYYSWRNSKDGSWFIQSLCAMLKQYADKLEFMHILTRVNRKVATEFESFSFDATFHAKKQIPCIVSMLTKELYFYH
Sequence of Cytochrome P450 3A4 (Homo sapiens) (P08684 whole entry, looked up): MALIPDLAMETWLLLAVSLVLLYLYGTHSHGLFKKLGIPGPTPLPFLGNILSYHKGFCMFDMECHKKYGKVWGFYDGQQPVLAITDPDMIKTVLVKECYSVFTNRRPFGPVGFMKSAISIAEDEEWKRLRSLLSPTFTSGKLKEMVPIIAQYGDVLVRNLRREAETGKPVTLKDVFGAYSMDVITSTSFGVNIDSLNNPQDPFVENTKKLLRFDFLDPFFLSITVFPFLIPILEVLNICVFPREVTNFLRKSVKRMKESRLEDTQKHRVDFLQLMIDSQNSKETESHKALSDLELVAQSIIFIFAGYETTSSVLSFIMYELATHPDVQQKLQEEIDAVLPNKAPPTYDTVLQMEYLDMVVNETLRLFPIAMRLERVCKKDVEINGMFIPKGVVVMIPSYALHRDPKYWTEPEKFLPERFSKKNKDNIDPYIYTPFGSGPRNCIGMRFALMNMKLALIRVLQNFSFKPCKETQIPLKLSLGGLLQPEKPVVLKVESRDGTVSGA

On to `O=C1CCC(N2C(=O)c3ccccc3C2=O)C(=O)N1` (centres undefined), for which the compound was called inactive (in assay [1]; in [2]; in assay [3]; in the assay with Caspase-3 (Homo sapiens); in assay [4]; in assay [5]). The call (in assay [6]; in assay [7]; in assay [8]; in the assay with CYP2C8 (gene 1558); with CYP2C9 (gene 1559); in the assay with CYP2E1 (gene 1571)) was inactive. The compound was classed as inactive (with CYP4A11 (gene 1579); in assay [9]; in assay [10]; in assay [11]; in assay [12]; in assay [13]).

On to `CCC(C)(C)C(=O)O[C@H]1C[C@@H](C)C=C2C=C[C@H](C)[C@H](CC[C@@H]3C[C@@H](O)CC(=O)O3)[C@H]21`, for which the result (in [1]; in assay [2]; in assay [3]; with Caspase-3 (Homo sapiens); in assay [6]; in assay [10]) was inactive. The outcome in assay [14], in assay [11] and in [12] was inactive.

Take `CCCC(=O)OCC`: the call (in [1]; in [2]; in [3]; with Caspase-3 (Homo sapiens); in assay [4]; in assay [5]) was inactive. In addition, the compound was called inactive (in assay [6]; in assay [7]; in assay [8]; in the assay with CYP2C8 (gene 1558); with CYP2C9 (gene 1559); with CYP2E1 (gene 1571)). Further, the outcome (with CYP4A11 (gene 1579); in assay [9]; in assay [10]; in assay [14]; in [11]; in [12]) was inactive. Also, in [13], the call was inactive.

For the compound `CCNc1ccccc1`, the call (in assay [1]; in assay [2]; in [3]; with Caspase-3 (Homo sapiens); in assay [4]; in [6]) was inactive. For the same compound, the outcome (in assay [8]; with CYP2C8 (gene 1558); with CYP2C9 (gene 1559); with CYP2E1 (gene 1571); with CYP4A11 (gene 1579); in assay [9]) was inactive. The result in [10], in [14], in [11], in assay [12] and in assay [13] was inactive. Also, the AC50 in assay [5] is 16.5 µM (active); in assay [7] it was 28.3 µM (active).

In the case of `C1N2CN3CN1CN(C2)C3`, the call (in [1]; in [2]; in assay [3]; with Caspase-3 (Homo sapiens); in assay [4]; in assay [6]) was inactive. Moreover, the compound was classed as inactive (in assay [7]; in assay [8]; in the assay with CYP2C8 (gene 1558); with CYP2C9 (gene 1559); with CYP2E1 (gene 1571); with CYP4A11 (gene 1579)). The result in [9], in assay [10], in assay [14], in assay [11], in assay [12] and in [13] was inactive. The AC50 in assay [5] was 68.7 µM (active).

Source of the values: PubChem BioAssay (EPA / NIEHS).
